About 13,000 (27%) of roughly 48,000 compounds showed an effect of 50% or more. The list shows a part of the results.
Test system: Wolbachia pipientis
Experiment: Anti-Wolbachia Cell-Based Screen
Format: functional
Set-up: scale not given: in the data most compounds retested in dose-response had high values
Details: 5 µM

Structure (SMILES)	Percent Effect
CC(C)NC(=O)N1CCN(CCn2cccn2)c2ncccc2C1.O=C(O)C(F)(F)F	105%
COc1c(CNC2CCN(CC(=O)NC3CC3)CC2)c(C)nn1C	-12.1%
CCc1ccc(C2COCCN2C(=O)NCc2cccc(C#N)c2)o1 (centres undefined)	-15.12%
CCOc1ccc(NC(=O)c2oc(CC)cc2C)cc1CO	-16.02%
O=C(NCC1COCCO1)c1csc(Cc2ccccc2)n1 (centres undefined)	-4.558%
C[C@@H]1CN(C(=O)CCc2nncn2C)C[C@@]1(O)C1CCC1	-1.808%
O[C@@H]1C[C@@H](c2nc(-c3ccccc3)no2)N(Cc2ccncc2)C1	-6.257%
COCCCN1CC2(CCCN(c3ncnc4[nH]ccc34)C2)CCC1=O (centres undefined)	0.6665%
CNC(=O)C1CCN(Cc2cc3c(cc2O)CCC3)CC1	6.264%
Cc1cnc(C(=O)N(CCN(C)C)Cc2ccc(Cl)cc2)cn1	18.7%
Cn1ccc(C(=O)NCc2ccc(CN3CCCC3)cc2)cc1=O	100.9%
CC(C)N(C(=O)N1CCn2cncc2C1)C(C)C	10.83%
CN([C@@H]1CC[C@@H](N2CCOCC2)[C@@H]1O)S(=O)(=O)c1ccccc1	122.9%
CCn1nc(C)c(NC(=O)C(C)C)c1C	-2.093%
COCC(=O)Nc1ccc(-c2noc([C@@H]3CCCN3CC(C)C)n2)cn1	49.09%
CN(CC1CN(Cc2cn3ccsc3n2)CCO1)c1cccnn1 (centres undefined)	13.06%
O=C(NC1CC1)c1cc2c(s1)CCN2C(=O)C1CC1	91.55%
CCN1CCC2(CCN(c3ncccn3)CC2)C1=O.O=C(O)C(F)(F)F	93.98%
CC(C)c1nc(C2CCCN2C(=O)c2ccc3nncn3c2)no1 (centres undefined)	-6.434%
O=C(NCC(O)c1cccc(F)c1)c1sccc1OC(F)F (centres undefined)	13.48%
Cc1[nH]nc(CCC(=O)N2CCc3ncnc(NCCO)c3CC2)c1C	77.14%
Cc1ccc(C2(CN3CCN(Cc4cnc(C)n4C)CC3)CC2)cc1.Cl	125%
CCOc1ccnc(N2CCN(C(=O)c3ccn(C)c(=O)c3)CC2)n1	88.48%
COC(=O)c1cccc(S(=O)(=O)NC(=O)c2cccc(OC)c2OC)c1	4.901%

Structure (SMILES)	Percent Effect
O=C(c1ccoc1)N1CCCN(CC2CCOc3ccccc3C2)CC1 (centres undefined)	-7.228%
CN1CCCN(C(=O)c2nnn(-c3ccc(C(F)(F)F)cc3)n2)CC1	20.55%
Clc1ccccc1OC1CN(CC2CCOC2)C1 (centres undefined)	-8.991%
CCCC(C)(C)NC(=O)c1cnc(C)s1	-0.6309%
CN1CCC(c2nnc3n2CCN(S(=O)(=O)c2ccccc2)C3)CC1	90.65%
Cc1cnn(CC2CN(Cc3cccc(C(N)=O)c3)CCO2)c1 (centres undefined)	99.45%
Cc1cc(C)nc(Nc2nccnc2C2CCCN(C(C)C)C2)n1 (centres undefined)	76.04%
Cn1cccc(NC(=O)NCCc2cccc(O)c2)c1=O	2.871%
Cc1[nH]ncc1CCCNC(=O)N1CCC(CC(N)=O)CC1	-1.64%
COc1c(C)cnc(CN(C)C(=O)c2ccccc2F)c1C	-7.265%
CCn1cc(N2Cc3nc(N4CCN(C)CC4)ncc3C2=O)cn1	-2.562%
Cc1cc(C[C@@H]2COC[C@@H]2NC(=O)CN2CCOC2=O)on1	-12.63%
CC(=O)NCc1ccc(C(=O)N2CCCc3c(F)ccc(C)c32)o1	-10.88%
CCn1ncc2c1C(COCC1CC1)N(Cc1c(C)noc1C)CC2.O=C(O)C(F)(F)F.O=C(O)C(F)(F)F (centres undefined)	-2.948%
CS(=O)(=O)N1CC2(CCN(Cc3ccccn3)C2)Cc2ccccc21 (centres undefined)	111%
CCCc1cc(C(=O)N(Cc2cccnc2)C2CCCCC2)[nH]n1	21.65%
Cc1c[nH]nc1C1CCN(C(=O)C2CCC2)CC1	187.6%
Cc1ccc(-c2cc(C(=O)NCCC3=CCCCC3)[nH]n2)o1	9.696%
CCn1cnnc1CNC(=O)N1CCN(c2cccs2)CC1	0.168%
CC(C)(CC(=O)N(CC(N)=O)C1CCCC1)c1ccccc1	-10.15%
O=C(N1CCOCC1)N1CCN(c2ccc(Cl)nn2)C(=O)C1	98.36%
CC(=O)Nc1sc2c(c1C(=O)O)CCc1ccccc1-2	112.1%
CNC(=O)COc1c(C(C)=O)ccc(Cl)c1Cl	-15.04%
Cc1nc(C2CCN(C(=O)c3cccnc3)CC2)c2sccn12	-3.155%

Structure (SMILES)	Percent Effect
CCNc1cc2c(nn1)CCN(C(=O)C1Cc3ccccc3O1)C2 (centres undefined)	-6.016%
COCC(O)CN(C)C(=O)NC1CCN(S(C)(=O)=O)CC1 (centres undefined)	12.14%
CCOc1cccc(NC(=O)c2cc[nH]n2)n1	87.66%
CC(=O)N(Cc1ncc(C)o1)C1CCN(CCCc2cnn(C)c2)C1 (centres undefined)	5.261%
N#Cc1cccc(C(=O)N2CCC(Nc3cccnn3)CC2)c1	94.09%
CC(C)(C)C(=O)NC[C@H]1Cn2c(-c3ccccc3)cnc2CO1	-8.442%
N#Cc1cccnc1N[C@@H]1c2ccccc2C[C@@H]1O	4.876%
COCCNC(=O)Cn1c(-c2cccc(Cl)c2)nc(C)c(CCO)c1=O	141.8%
COC(=O)CCC(=O)N(C/C=C/c1ccccc1)CCO	-11.86%
COc1c(CNC2CCN(c3ccccn3)CC2)c(C(C)C)nn1C	112.8%
CN(Cc1cnccn1)CC1CCOc2ccccc2C1 (centres undefined)	5.577%
CCc1noc(C)c1C(=O)N1CCCC1Cn1nc(C)cc1C (centres undefined)	-1.879%
CCc1ocnc1C(=O)N1CCC2(CCCN(CC(C)(C)C)C2=O)C1 (centres undefined)	100.3%
CO[C@@H]1CC[C@H]2[C@H]1OCCN2Cc1ccc(F)c(F)c1.O=C(O)C(F)(F)F	101.8%
O=C(c1ccc(Cl)c(Cl)c1)N1CCCC(n2cncn2)C1 (centres undefined)	3.266%
CC(C)(CO)CCCNC(=O)NC1(c2ccccc2F)CC1	114.3%
COc1ccc(CCC2CCCN(CC(=O)O)C2)cc1 (centres undefined)	116.8%
CC1CCCN(Cc2ccc(CNC(=O)NCc3ccon3)cc2)C1 (centres undefined)	-7.486%
O=C(CCSc1ccccc1F)N1CCN(c2cnccn2)CC1	4.662%
COc1cc(C)nc(N2CCN(C(=O)c3ccc(Cl)o3)CC2)n1	4.762%
CCCOCC(=O)NS(=O)(=O)c1ccc2c(c1)OCCCO2	-2.018%
Cc1c[nH]nc1C1CCN(C(=O)CC2CCCC2)C1 (centres undefined)	140.5%
COc1cccc(CC(=O)N2CCc3nc(C(N)=O)sc3CC2)c1	-1.696%
CC(=O)N1CCc2[nH]cnc2C12CCN(C(=O)CCn1cccn1)CC2	-18.33%

Structure (SMILES)	Percent Effect
C[C@@H]1CN(Cc2nc(C(N)=O)no2)CC[C@@]1(O)C1CC1	3.604%
CCC(CNC(=O)c1ccc(Br)o1)N1CCc2ccccc2C1 (centres undefined)	-5.246%
Cn1ccnc(Nc2ccc3c(c2)CCN3C(=O)c2cccnc2)c1=O	-3.992%
O=C(C1CCCO1)N1CCC2(CC1)COCCN(Cc1ccncc1)C2.O=C(O)C(F)(F)F.O=C(O)C(F)(F)F (centres undefined)	-9.895%
CCc1nccn1CC(=O)Nc1cccc(C(=O)N(C)C)c1	117.3%
O=C(CN(Cc1ccccc1)CC1CCOCC1)NC(=O)NC1CC1	17.45%
c1ccc(-c2cnc(CN3CCCC3Cn3cncn3)o2)cc1 (centres undefined)	-9.309%
Cn1ccnc1C(=O)N1CCCC1c1ccc(C(=O)N2CCOCC2)s1 (centres undefined)	-4.877%
O=C1OCCN1CCS(=O)(=O)c1cccc(Cl)c1	-8.046%
CCc1nc(CN2CCCN(C(=O)c3ccco3)CC2)cs1	109.2%
CCN(Cc1noc(C)n1)C(=O)C(c1ccc(C)cc1)N(C)C (centres undefined)	-5.423%
CN(CCOCC(F)(F)F)CC1CCN(CCO)CC1	-6.866%
Cc1nc(NC(=O)C(C)N2CCN(c3cnccn3)CC2)sc1C (centres undefined)	1.711%
COc1ccc(OCCN(C)C(=O)NC(C)c2nncn2C)cc1 (centres undefined)	5.358%
Cc1cc(CN2CCc3nc(C)n(C)c(=O)c3CC2)[nH]n1	-18.21%
CC(=O)N1CCCCCC1C1CCN(Cc2nc(C(C)C)no2)CC1.Cl (centres undefined)	9.412%
Cc1cccc2c1nc1n2[C@@H](CNC(=O)NC(C)C)COC1	-19.06%
COc1cc(Cl)ccc1C(=O)NCC(=O)Nc1nccs1	-9.549%
COCCCC1(CO)CCCN(C(=O)c2cnc3c(c2)CCCC3)C1 (centres undefined)	-5.76%
CSCC(C)(O)CNC(=O)c1ccc(Br)cc1F (centres undefined)	2.874%
CN(C)C(=O)CO[C@H]1CN(Cc2cccc(F)c2)[C@@H]2CCCO[C@H]12.O=C(O)C(F)(F)F	5.103%
Cn1ccnc1CCNC(=O)NCCC1CCCCO1 (centres undefined)	-7.857%

Reference: ChEMBL document CHEMBL3988442, “University of Dundee, Small-Polar-MMV Screening Library” (2021)
